The results in this text go back to PubChem BioAssay (NCATS).

Structures are written as SMILES. Records with an inconclusive call do not appear. A number with no mark means an inactive call. Calls of active or inactive are those of the source. Calls follow the shape of the dose curve; as a rule, active = well fitted curve in the direction sought with a large enough effect; inconclusive = small, poorly fitted or top-dose-only effect, or another doubt; inactive = no such curve, though single readings can be large; an effect the other way counts as inactive or inconclusive. Square brackets hold non-standard residues; d marks the D form. Peptide text beside a SMILES is read from it. pGlu = O=C1CC[C@@H](C(=O)O)N1

Sequence of Ubiquitin carboxyl-terminal hydrolase 1 (Homo sapiens) (O94782 whole entry, looked up): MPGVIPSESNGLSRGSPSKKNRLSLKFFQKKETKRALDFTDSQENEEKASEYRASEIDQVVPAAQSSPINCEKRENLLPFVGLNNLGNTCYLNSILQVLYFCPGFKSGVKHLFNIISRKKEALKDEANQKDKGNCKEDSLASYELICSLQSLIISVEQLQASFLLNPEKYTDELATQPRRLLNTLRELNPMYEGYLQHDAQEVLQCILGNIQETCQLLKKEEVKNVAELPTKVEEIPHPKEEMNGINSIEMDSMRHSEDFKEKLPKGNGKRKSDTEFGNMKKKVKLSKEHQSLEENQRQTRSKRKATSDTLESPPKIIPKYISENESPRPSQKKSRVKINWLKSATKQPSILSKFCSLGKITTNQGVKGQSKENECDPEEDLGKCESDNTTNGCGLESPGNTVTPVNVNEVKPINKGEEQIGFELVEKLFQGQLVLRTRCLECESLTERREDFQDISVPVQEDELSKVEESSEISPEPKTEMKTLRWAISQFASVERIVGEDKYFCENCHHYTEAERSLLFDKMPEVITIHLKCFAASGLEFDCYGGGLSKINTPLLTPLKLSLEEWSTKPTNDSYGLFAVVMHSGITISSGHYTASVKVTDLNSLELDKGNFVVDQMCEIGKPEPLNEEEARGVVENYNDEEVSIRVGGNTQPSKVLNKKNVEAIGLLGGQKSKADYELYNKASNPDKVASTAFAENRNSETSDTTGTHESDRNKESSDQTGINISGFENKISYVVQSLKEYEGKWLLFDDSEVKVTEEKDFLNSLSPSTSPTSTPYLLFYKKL
Sequence of Luciferin 4-monooxygenase (Photinus pyralis) (P08659 whole entry, looked up): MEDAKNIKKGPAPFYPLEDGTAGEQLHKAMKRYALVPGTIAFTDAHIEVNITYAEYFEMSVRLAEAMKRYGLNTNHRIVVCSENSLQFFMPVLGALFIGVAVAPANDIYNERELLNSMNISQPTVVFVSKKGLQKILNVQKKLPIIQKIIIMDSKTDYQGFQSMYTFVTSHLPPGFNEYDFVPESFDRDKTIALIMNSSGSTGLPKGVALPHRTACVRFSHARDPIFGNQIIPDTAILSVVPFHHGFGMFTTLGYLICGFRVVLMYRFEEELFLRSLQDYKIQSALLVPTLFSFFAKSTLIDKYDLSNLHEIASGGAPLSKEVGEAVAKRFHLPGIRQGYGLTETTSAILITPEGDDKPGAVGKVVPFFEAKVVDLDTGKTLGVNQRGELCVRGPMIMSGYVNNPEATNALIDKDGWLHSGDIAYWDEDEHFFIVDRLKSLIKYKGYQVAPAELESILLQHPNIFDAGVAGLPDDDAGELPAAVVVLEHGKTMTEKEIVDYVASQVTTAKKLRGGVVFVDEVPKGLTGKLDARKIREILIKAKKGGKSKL

For one assay, the target named is ATP-dependent 6-phosphofructokinase (Trypanosoma brucei brucei) (UniProt O15648). Nature of the assay: qHTS Assay to Find Inhibitors of T. brucei phosphofructokinase: hit validation (AID 492961).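 Also: luminescence reports ADP formed as PFK phosphorylates fructose-6-phosphate with ATP; % is scaled to controls: 0 for no effect and ±100 for the full control effect.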 As to conditions: T. brucei PFK, ADP-Glo luminescence; series mostly up to 51.4 µM; activity change, negative = inhibition: at the top concentration. In short, it runs like this: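 Inhibition of parasite PFK is measured as reduced ADP formation, quantified via luciferase after ATP depletion. Assay used 0.1 mM ATP, 0.5 mM F6P, 1.25 nM enzyme, 45 min incubation.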
Sequence of ATP-dependent 6-phosphofructokinase (Trypanosoma brucei brucei) (O15648 whole entry, looked up): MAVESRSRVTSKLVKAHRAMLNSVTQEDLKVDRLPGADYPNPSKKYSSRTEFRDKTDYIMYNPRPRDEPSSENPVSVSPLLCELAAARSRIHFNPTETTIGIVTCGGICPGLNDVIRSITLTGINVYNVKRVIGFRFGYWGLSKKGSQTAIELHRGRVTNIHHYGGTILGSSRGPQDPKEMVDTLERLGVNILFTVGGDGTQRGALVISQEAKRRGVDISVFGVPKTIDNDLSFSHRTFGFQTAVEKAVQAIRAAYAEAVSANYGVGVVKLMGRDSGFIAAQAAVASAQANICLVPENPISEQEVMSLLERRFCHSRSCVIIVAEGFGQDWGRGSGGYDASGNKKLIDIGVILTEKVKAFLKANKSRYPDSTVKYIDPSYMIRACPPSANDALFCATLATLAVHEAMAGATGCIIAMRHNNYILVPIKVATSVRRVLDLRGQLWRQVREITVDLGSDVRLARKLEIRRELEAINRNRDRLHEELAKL
Take `Cc1cc(CC(C)CC(C)(C)C)n(O)c(=O)c1` (stereo not given): the “activity change, negative = inhibition” value was -3.44%. Same read-out and setting: under `CC1CCC(C(C)C)C(OC(=O)c2ccccc2O)C1` (stereo not given) stands 10.6%. Still for that read-out and setting: the value for `CO[C@@H]1[C@@H](OC2OC(C)C(OC3CC(C)(O)C(OC(=O)CC(C)C)C(C)O3)C(N(C)C)C2O)[C@@H](CC=O)C[C@@H](C)C(=O)/C=C\C2O[C@H]2C[C@@H](C)OC(=O)C[C@H]1OC(C)=O` (stereo not given in full) was 9.21%.

Take `CCC(=O)O[C@@H](OP(=O)(CCCCc1ccccc1)CC(=O)N1C[C@H](C2CCCCC2)C[C@H]1C(=O)O)C(C)C` (stereo not given in full): the “activity change, negative = inhibition” value was 0%.

As for `CC(=O)O[C@@]12CO[C@@H]1C[C@H](O)[C@@]1(C)C(=O)[C@H](O)C3=C(C)[C@@H](OC(=O)C(O)[C@@H](NC(=O)OC(C)(C)C)c4ccccc4)C[C@@](O)([C@@H](OC(=O)c4ccccc4)[C@H]21)C3(C)C` (stereo not given in full), the “activity change, negative = inhibition” value is 3.36%.

Regarding `CC1(C)S[C@@H]2[C@H](NC(=O)COc3ccccc3)C(=O)N2[C@H]1C(=O)O`, the “activity change, negative = inhibition” value is -4.2%. The same measure, in the same setting: under `O=NCc1ccc([N+](=O)[O-])o1` stands -9.71%.

The target in the next assay is Ubiquitin carboxyl-terminal hydrolase 1 (Homo sapiens) (UniProt O94782). Put plainly: Inhibitors of USP1/UAF1: Pilot qHTS (AID 504865). Also: nearly all actives have a fitted effect of over 35% in size. Also: potency is read from the fitted curve at half-maximal effect.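 As to activity change, negative = inhibition: rhodamine fluorescence freed from ubiquitin-rhodamine substrate followed over time; top concentration of the series differs between compounds; % is scaled to controls: 0 for no effect and ±100 for the full control effect.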 The settings on record: purified USP1/UAF1, Ub-rhodamine cleavage fluorescence; series mostly up to 54.9 µM; activity change, negative = inhibition: at the top concentration. In short, it runs like this:
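In 50mM HEPES pH 7.8 containing 0.5mM EDTA, 1mM TCEP, 0.1 mg/ml BSA and 0.01% Tween-20, 1nM USP1/UAF1 is exposed to compound for 15 min, then Ub-Rho (150nM final) is added and fluorescence is read over time.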
(In general: In qHTS, concentration-response curves come from the screen itself.)
With `COc1cc(/C=C/C(=O)N2CCC=CC2=O)cc(OC)c1OC`, the “activity change, negative = inhibition” value was -5.48% [at 114 µM]. The same measure, in the same setting: the value for `CC1CCC(C(C)C)C(OC(=O)c2ccccc2O)C1` (stereo not given) was -2.75% [at 114 µM]; that for `CC(C)(CO)C(O)C(=O)NCCCC(=O)O` (stereo not given) was 4.25% [at 114 µM]. Still for that read-out and setting: the value for `CO[C@@H]1[C@@H](OC2OC(C)C(OC3CC(C)(O)C(OC(=O)CC(C)C)C(C)O3)C(N(C)C)C2O)[C@@H](CC=O)C[C@@H](C)C(=O)/C=C\C2O[C@H]2C[C@@H](C)OC(=O)C[C@H]1OC(C)=O` (stereo not given in full) was -7.99% [at 114 µM]; that for `CCC(=O)O[C@@H](OP(=O)(CCCCc1ccccc1)CC(=O)N1C[C@H](C2CCCCC2)C[C@H]1C(=O)O)C(C)C` (stereo not given in full) was -0.137% [at 114 µM]. On the same count and under the same terms, the value for `CC(=O)O[C@@]12CO[C@@H]1C[C@H](O)[C@@]1(C)C(=O)[C@H](O)C3=C(C)[C@@H](OC(=O)C(O)[C@@H](NC(=O)OC(C)(C)C)c4ccccc4)C[C@@](O)([C@@H](OC(=O)c4ccccc4)[C@H]21)C3(C)C` (stereo not given in full) was -3.18% [at 114 µM]; that for `CC1(C)S[C@@H]2[C@H](NC(=O)COc3ccccc3)C(=O)N2[C@H]1C(=O)O` was -4.63% [at 114 µM]. For the molecule `CCN1/C(=C/C=C/C=C/c2sc3ccccc3[n+]2CC)Sc2ccccc21`, the Potency is 22.4 µM (active). Take `O=NCc1ccc([N+](=O)[O-])o1`: the “activity change, negative = inhibition” value is -2.14% [at 114 µM].

The next assay addresses Luciferin 4-monooxygenase (Photinus pyralis) (UniProt P08659). Nature of the assay: Biochemical firefly luciferase enzyme assay for NPC (AID 624030). Also: nearly all actives have a fitted effect of over 70% in size. Also: potency is read from the fitted curve at half-maximal effect.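 As to activity change, negative = inhibition: purified P. pyralis luciferase at 10 nM with luciferin and ATP substrate; 0% = DMSO and -100% = full luciferase inhibition by PTC124 control.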 The settings on record: purified P. pyralis luciferase, luminescence, 5 min; series mostly up to 58.6 µM; activity change, negative = inhibition: at the top concentration. The procedure, abridged: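 Purified P. pyralis luciferase at 10 nM in 50 mM Tris Acetate (final), luminescence read within 5 minutes of enzyme addition to compounds. Activity normalised to PTC124 versus DMSO; concentration-response curves classed by r2, magnitude and activity.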
As for `CC/C=C(\C(=O)N[C@H]1C(=O)N2C(C(=O)OCOC(=O)C(C)(C)C)=C(COC(N)=O)CS[C@H]12)c1csc(N)n1`, the “activity change, negative = inhibition” value is -5.9%.

`CC(C)CC(NC(=O)CNC(=O)C(Cc1ccc(O)cc1)NC(=O)C(CO)NC(=O)C(Cc1c[nH]c2ccccc12)NC(=O)C(Cc1cnc[nH]1)NC(=O)C1CCC(=O)N1)C(=O)NC(CCCN=C(N)N)C(=O)N1CCCC1C(=O)NCC(N)=O` (stereo not given): the “activity change, negative = inhibition” value was 19.3%. The same measure, in the same setting: the value for `CO/N=C(/C(=O)N[C@@H]1C(=O)N2C(C(=O)O)=CCS[C@H]12)c1csc(N)n1` was -11.5%; that for `Cc1cc(CC(C)CC(C)(C)C)n(O)c(=O)c1` (stereo not given) was 0.806%; that for `CC1CCC(C(C)C)C(OC(=O)c2ccccc2O)C1` (stereo not given) was 0.416%. On to `CC(C)(CO)C(O)C(=O)NCCCC(=O)O` (stereo not given), for which the “activity change, negative = inhibition” value was 2.5%. Still for that read-out and setting: the value for `CO[C@@H]1[C@@H](OC2OC(C)C(OC3CC(C)(O)C(OC(=O)CC(C)C)C(C)O3)C(N(C)C)C2O)[C@@H](CC=O)C[C@@H](C)C(=O)/C=C\C2O[C@H]2C[C@@H](C)OC(=O)C[C@H]1OC(C)=O` (stereo not given in full) was -1.14%. Consider `CCCCCCCCCCCCCCCC(=O)OCC(O)C1OC(=O)C(O)=C1O` (stereo not given), for which the “activity change, negative = inhibition” value was -11.1%. Still for that read-out and setting: the value for `CCC(=O)O[C@@H](OP(=O)(CCCCc1ccccc1)CC(=O)N1C[C@H](C2CCCCC2)C[C@H]1C(=O)O)C(C)C` (stereo not given in full) was -0.0943%.

As to `N=C(N)c1ccc(OCCCOc2ccc(C(=N)N)cc2Br)c(Br)c1`, the “activity change, negative = inhibition” value is 16.2%. Take `CC(=O)O[C@@]12CO[C@@H]1C[C@H](O)[C@@]1(C)C(=O)[C@H](O)C3=C(C)[C@@H](OC(=O)C(O)[C@@H](NC(=O)OC(C)(C)C)c4ccccc4)C[C@@](O)([C@@H](OC(=O)c4ccccc4)[C@H]21)C3(C)C` (stereo not given in full): the Potency entry was “inactive”.

As for `COc1cc([C@@H]2c3cc4c(cc3[C@@H](O[C@@H]3O[C@@H]5CO[C@@H](C)O[C@H]5[C@H](O)[C@H]3O)[C@H]3COC(=O)[C@H]23)OCO4)cc(OC)c1OP(=O)(O)O`, the “activity change, negative = inhibition” value was 1.71%.

Regarding `NCCCC(N)C(=O)O` (stereo not given), the “activity change, negative = inhibition” value was 0.769%. For `CC1(C)S[C@@H]2[C@H](NC(=O)COc3ccccc3)C(=O)N2[C@H]1C(=O)O`, the “activity change, negative = inhibition” value was -6.12%. For `CCN1/C(=C/C=C/C=C/c2sc3ccccc3[n+]2CC)Sc2ccccc21`, the Potency is 32.2 µM (active). As for `Nc1nc(Cl)nc2c1ncn2C1CC(O)C(CO)O1` (stereo not given), the “activity change, negative = inhibition” value was -4.03%. Turning to `O=NCc1ccc([N+](=O)[O-])o1`, the “activity change, negative = inhibition” value was 9.17%.

Turning to `CCNC(=O)[C@H]1CCCN1C(=O)[C@H](CCCN=C(N)N)NC(=O)[C@H](CC(C)C)NC(=O)[C@H](CC(C)C)NC(=O)[C@@H](Cc1ccc(O)cc1)NC(=O)[C@H](CO)NC(=O)[C@@H](Cc1c[nH]c2ccccc12)NC(=O)[C@H](Cc1cnc[nH]1)NC(=O)[C@@H]1CCC(=O)N1` ([pGlu]H[dW]S[dY]LLR[dP]-NHEt), the “activity change, negative = inhibition” value is 42.1%.

Turning to `CO/N=C(/C(=O)N[C@@H]1C(=O)N2C(C(=O)OC(C)OC(C)=O)=C(COC(N)=O)CS[C@H]12)c1ccco1` (stereo not given in full), the “activity change, negative = inhibition” value was -2.36%.
